Assay in all cases: DAPPL (digital affinity profiling via proximity ligation, sequencing); 10 mM Tris-HCl pH 7.5, 50 mM NaCl, 1 mM DTT, 4% glycerol, room temperature, 30 min; GST-TFs on glutathione beads, 16-mer random dsDNA library, 0.1% formaldehyde crosslink after washing; high values mean tight binding
What all share (conditions): protein: recombinant; tags: N-terminal GST; dsDNA, one strand shown

For one assay, the target named is T1, FLI1 (Homo sapiens, UniProt Q01543 1-452).
T1 sequence: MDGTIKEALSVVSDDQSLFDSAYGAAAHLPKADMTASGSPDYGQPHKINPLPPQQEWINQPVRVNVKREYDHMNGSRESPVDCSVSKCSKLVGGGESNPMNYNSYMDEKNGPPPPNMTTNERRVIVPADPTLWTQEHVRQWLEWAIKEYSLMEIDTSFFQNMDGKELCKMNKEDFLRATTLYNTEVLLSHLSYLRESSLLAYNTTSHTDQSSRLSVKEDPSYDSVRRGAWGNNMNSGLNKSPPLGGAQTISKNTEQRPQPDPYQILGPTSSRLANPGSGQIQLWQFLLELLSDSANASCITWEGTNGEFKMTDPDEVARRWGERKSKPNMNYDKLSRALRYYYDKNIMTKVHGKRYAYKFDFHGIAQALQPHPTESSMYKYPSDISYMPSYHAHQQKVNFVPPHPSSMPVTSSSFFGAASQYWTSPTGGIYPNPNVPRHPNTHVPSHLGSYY
Put shortly:
(§1)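 GST fusions of human transcription factors were expressed in yeast and captured with glutathione beads. Once given DNA barcodes and pooled alongside a tag-only sample, they were incubated for 30 min at room temperature with 200 nmole of a random double-stranded 16-mer DNA library in Tris/NaCl/DTT/glycerol buffer, then washed, crosslinked (0.1% formaldehyde), proximity-ligated, PCR-amplified and sequenced on an Illumina NextSeq500. The binding signal of each hexamer is its read frequency for a factor divided by its frequency for the tag-only sample.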

In the next assay the target is T2, ELK1 (Homo sapiens, UniProt P19419 1-428).
T2 sequence: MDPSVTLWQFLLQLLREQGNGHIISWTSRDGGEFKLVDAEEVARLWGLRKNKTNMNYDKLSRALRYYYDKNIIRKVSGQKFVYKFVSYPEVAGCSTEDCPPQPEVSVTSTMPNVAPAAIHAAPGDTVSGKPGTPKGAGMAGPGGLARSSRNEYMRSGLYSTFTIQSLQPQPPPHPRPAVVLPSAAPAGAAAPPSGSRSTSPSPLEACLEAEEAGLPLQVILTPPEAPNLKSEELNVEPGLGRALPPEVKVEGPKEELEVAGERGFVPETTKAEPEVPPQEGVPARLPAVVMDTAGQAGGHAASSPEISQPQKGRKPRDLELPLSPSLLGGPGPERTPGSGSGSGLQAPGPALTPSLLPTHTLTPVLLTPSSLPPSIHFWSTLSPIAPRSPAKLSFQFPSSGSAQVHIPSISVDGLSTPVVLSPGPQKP
Put shortly:
as §1

In the next assay the target is T3, GABPA (Homo sapiens, UniProt Q06546 1-454).
T3 sequence: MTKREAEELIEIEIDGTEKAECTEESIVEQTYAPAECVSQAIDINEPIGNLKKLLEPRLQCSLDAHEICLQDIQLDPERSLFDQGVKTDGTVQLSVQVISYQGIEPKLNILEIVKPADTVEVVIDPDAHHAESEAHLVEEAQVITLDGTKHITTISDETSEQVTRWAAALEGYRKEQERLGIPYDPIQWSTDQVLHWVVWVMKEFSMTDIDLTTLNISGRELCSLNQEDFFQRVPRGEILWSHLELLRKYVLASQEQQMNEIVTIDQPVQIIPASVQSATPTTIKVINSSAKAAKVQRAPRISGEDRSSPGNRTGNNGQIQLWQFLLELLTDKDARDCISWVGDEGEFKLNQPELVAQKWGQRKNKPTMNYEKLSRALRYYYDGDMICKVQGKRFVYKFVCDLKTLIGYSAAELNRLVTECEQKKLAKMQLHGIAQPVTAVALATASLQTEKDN
Put shortly:
as §1

In the next assay the target is T4, ERG (Homo sapiens, UniProt P11308 1-479).
T4 sequence: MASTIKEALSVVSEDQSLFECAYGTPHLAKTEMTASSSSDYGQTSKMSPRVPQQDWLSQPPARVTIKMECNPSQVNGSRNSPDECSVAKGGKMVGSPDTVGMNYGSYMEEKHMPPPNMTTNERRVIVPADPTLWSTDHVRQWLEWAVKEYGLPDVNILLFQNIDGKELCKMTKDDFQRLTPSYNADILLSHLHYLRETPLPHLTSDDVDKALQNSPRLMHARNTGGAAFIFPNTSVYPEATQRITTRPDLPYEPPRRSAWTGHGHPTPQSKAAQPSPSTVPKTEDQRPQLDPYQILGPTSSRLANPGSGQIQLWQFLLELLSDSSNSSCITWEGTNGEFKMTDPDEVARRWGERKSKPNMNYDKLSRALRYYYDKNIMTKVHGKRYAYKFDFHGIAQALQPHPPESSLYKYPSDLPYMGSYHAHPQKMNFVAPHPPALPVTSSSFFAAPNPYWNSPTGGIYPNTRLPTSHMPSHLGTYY
The method, boiled down: as §1

Another assay deals with ELF1 (Homo sapiens, UniProt P32519 1-619). Put shortly: as §1
Sequence of ELF1 (P32519 whole entry): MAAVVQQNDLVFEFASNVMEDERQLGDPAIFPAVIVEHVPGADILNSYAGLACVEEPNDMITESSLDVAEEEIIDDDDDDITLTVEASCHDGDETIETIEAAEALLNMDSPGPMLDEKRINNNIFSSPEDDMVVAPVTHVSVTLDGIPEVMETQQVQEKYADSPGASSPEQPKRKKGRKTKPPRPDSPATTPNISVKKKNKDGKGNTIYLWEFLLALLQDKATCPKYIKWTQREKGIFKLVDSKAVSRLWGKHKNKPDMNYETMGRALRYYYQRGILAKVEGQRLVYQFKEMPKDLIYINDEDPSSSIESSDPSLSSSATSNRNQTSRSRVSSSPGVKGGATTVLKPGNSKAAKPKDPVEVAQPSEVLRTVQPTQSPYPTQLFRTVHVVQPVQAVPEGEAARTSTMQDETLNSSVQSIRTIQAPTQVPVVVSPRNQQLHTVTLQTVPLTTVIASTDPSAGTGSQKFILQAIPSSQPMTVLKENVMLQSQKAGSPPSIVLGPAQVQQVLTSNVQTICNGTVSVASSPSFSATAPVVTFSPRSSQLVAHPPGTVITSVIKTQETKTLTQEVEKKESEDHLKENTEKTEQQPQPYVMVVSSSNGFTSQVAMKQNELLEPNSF
A further assay deals with T5, EHF (Homo sapiens, UniProt Q9NZC4 1-300).
T5 sequence: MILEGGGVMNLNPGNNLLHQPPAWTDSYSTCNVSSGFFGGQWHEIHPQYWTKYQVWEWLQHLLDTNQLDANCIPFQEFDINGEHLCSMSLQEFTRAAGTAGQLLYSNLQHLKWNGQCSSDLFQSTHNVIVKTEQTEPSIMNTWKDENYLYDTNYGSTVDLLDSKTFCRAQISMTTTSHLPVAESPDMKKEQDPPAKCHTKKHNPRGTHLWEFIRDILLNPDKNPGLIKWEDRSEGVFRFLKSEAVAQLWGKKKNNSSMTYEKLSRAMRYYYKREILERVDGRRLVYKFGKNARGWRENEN
The method, boiled down: as §1

The target in a further assay is SPI1 (Homo sapiens, UniProt P17947 1-270). Put shortly: as §1
A further assay concerns the target SPIB (Homo sapiens, UniProt Q01892 1-262). Put shortly:
as §1

The target in another assay is T6, ELK3 (Homo sapiens, UniProt P41970 1-407).
T6 sequence: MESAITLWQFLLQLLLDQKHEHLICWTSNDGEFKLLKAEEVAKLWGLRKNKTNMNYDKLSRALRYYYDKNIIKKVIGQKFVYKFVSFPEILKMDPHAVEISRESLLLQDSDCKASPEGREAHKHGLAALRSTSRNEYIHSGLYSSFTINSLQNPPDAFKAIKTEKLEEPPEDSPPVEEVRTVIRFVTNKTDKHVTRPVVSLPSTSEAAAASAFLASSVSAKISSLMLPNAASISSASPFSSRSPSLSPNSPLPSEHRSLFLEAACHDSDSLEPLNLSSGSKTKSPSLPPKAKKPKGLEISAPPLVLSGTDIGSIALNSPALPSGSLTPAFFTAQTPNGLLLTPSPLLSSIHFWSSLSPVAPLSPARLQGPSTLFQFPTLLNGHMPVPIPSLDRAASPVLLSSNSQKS
Put shortly: as §1

Another assay addresses T7, FEV (Homo sapiens, UniProt Q99581 1-238).
T7 sequence: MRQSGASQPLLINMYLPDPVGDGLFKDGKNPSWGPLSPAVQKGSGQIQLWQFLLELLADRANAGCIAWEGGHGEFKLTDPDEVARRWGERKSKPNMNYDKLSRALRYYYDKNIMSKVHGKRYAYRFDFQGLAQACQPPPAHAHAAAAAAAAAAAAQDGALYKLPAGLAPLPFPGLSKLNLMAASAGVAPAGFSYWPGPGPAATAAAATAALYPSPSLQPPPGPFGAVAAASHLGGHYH
The method, boiled down: as §1

A further assay deals with ETV5 (Homo sapiens, UniProt P41161 1-510). Put shortly:
as §1

In a further assay the target is T8, SPIC (Homo sapiens, UniProt Q8N5J4 1-248).
T8 sequence: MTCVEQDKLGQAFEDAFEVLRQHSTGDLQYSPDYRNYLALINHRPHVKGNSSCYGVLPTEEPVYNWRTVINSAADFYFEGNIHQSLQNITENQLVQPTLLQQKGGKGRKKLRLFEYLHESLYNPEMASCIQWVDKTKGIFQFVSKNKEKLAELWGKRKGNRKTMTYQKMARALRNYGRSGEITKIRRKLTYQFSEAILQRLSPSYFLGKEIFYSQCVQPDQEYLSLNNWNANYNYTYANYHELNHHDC
Put shortly:
as §1

The target in the next assay is ELF4 (Homo sapiens, UniProt Q99607 1-663). Put shortly:
as §1

In another assay the target is T9, ELK4 (Homo sapiens, UniProt P28324-2 1-405).
T9 sequence: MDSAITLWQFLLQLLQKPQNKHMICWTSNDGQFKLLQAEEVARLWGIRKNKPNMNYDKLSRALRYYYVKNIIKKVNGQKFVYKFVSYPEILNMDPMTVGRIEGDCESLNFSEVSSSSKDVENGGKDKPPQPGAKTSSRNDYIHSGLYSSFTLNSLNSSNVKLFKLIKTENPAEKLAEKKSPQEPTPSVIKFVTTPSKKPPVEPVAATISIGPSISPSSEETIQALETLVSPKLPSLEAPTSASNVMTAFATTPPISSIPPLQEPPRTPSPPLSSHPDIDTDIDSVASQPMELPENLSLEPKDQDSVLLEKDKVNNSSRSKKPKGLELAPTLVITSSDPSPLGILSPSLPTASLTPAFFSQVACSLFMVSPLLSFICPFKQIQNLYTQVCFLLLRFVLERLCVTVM
Put shortly: as §1

Another assay addresses T10, ETV2 (Homo sapiens, UniProt O00321 1-342).
T10 sequence: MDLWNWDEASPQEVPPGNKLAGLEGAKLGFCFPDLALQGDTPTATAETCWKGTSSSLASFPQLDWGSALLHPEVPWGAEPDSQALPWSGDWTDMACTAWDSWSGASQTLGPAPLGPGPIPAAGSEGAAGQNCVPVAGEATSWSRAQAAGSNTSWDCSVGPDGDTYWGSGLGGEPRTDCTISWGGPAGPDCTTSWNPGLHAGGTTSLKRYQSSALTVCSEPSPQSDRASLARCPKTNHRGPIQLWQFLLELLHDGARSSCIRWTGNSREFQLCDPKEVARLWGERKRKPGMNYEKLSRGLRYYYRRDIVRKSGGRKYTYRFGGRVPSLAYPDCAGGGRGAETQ
Put shortly:
as §1

A further assay deals with T11, ELF3 (Homo sapiens, UniProt P78545 1-371).
T11 sequence: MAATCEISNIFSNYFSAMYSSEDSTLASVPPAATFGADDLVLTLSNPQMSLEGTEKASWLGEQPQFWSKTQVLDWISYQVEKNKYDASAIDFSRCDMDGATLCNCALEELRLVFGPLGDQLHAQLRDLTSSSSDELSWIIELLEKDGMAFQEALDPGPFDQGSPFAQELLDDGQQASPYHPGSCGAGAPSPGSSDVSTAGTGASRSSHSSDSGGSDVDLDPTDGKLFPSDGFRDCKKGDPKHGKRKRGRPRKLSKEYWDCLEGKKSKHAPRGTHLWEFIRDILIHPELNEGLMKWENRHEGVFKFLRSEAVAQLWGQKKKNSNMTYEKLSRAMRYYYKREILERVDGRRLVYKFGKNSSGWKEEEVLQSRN
Put shortly: as §1

The next assay deals with ETV1 (Homo sapiens, UniProt P50549 1-477). Put shortly: as §1
Sequence of ETV1 (P50549 whole entry): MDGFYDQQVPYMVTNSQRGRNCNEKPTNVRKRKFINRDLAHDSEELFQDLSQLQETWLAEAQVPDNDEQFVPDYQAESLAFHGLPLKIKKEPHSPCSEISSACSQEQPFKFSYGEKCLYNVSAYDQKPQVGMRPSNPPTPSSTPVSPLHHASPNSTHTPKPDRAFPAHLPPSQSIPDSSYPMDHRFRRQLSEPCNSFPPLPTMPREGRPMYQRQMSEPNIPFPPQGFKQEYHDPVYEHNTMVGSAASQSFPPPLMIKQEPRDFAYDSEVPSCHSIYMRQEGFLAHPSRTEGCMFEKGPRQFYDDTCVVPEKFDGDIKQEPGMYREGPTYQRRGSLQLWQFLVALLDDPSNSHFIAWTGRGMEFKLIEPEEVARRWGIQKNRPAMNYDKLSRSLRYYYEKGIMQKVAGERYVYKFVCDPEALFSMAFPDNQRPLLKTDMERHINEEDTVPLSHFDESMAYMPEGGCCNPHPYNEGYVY

Sequence of SPIB (Q01892 whole entry): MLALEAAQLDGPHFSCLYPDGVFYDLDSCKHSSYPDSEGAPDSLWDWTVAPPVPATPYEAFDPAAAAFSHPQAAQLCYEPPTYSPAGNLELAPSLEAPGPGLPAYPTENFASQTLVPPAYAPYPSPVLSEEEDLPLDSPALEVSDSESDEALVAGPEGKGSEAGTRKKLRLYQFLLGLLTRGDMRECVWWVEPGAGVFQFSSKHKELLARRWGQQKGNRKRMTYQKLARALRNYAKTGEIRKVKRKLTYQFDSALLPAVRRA
Sequence of ELF4 (Q99607 whole entry): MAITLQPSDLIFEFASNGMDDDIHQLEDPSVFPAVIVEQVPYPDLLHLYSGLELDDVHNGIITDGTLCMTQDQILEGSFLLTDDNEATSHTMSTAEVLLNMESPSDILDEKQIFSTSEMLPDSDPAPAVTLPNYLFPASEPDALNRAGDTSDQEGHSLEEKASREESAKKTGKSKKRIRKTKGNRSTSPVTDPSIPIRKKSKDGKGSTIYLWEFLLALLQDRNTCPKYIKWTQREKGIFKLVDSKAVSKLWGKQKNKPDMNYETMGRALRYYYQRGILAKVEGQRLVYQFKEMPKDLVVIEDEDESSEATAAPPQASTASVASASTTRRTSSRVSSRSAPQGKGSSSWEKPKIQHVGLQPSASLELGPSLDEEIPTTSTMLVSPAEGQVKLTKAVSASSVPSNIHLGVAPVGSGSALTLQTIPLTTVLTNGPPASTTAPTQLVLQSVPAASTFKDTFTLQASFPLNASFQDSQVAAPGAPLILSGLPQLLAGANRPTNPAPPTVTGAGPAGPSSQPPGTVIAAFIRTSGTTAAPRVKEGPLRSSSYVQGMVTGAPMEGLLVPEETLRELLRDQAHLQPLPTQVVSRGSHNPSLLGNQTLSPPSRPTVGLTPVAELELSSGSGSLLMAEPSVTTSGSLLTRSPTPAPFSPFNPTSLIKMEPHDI
Sequence of ETV5 (P41161 whole entry): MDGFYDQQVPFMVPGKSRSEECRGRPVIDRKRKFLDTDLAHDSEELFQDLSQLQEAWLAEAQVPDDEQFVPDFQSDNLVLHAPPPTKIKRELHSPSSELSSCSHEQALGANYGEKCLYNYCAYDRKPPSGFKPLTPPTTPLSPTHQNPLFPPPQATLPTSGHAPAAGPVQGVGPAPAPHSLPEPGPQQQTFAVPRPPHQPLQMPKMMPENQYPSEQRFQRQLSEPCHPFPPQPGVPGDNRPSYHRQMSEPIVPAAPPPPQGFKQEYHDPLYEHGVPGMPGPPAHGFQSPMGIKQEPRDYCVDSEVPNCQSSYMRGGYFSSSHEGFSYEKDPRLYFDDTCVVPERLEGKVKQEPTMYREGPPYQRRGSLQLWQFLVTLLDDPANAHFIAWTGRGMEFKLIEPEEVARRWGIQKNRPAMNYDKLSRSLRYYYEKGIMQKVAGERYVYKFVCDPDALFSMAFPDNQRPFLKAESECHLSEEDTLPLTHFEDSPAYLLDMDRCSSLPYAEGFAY

In the case of TCCGGG, the binding signal was 1.54 fold enrichment (6-mer frequency, TF over GST control) with FLI1; 1.55 fold enrichment (6-mer frequency, TF over GST control) in the assay with ELK1; 1.35 fold enrichment (6-mer frequency, TF over GST control) in the assay with GABPA; 1.56 fold enrichment (6-mer frequency, TF over GST control) with ERG; 1.48 fold enrichment (6-mer frequency, TF over GST control) with ELF1; 1.48 fold enrichment (6-mer frequency, TF over GST control) in the assay with EHF. Moreover, the binding signal was 1.4 fold enrichment (6-mer frequency, TF over GST control) with SPI1; 1.65 fold enrichment (6-mer frequency, TF over GST control) with SPIB; 1.46 fold enrichment (6-mer frequency, TF over GST control) with ELK3; 1.36 fold enrichment (6-mer frequency, TF over GST control) in the assay with FEV; 1.69 fold enrichment (6-mer frequency, TF over GST control) with ETV5; 1.63 fold enrichment (6-mer frequency, TF over GST control) with SPIC. The binding signal is 1.41 fold enrichment (6-mer frequency, TF over GST control) with ELF4; 1.37 fold enrichment (6-mer frequency, TF over GST control) in the assay with ELK4; 1.5 fold enrichment (6-mer frequency, TF over GST control) with ETV2; 1.41 fold enrichment (6-mer frequency, TF over GST control) in the assay with ELF3; 1.59 fold enrichment (6-mer frequency, TF over GST control) with ETV1.
CATGCC: the binding signal with FLI1 is 1.18 fold enrichment (6-mer frequency, TF over GST control); with ELK1, 1.17 fold enrichment (6-mer frequency, TF over GST control); in the assay with GABPA it was 1.09 fold enrichment (6-mer frequency, TF over GST control); in the assay with ERG, 1.1 fold enrichment (6-mer frequency, TF over GST control); with ELF1, 1.16 fold enrichment (6-mer frequency, TF over GST control); in the assay with EHF, 1.16 fold enrichment (6-mer frequency, TF over GST control). The binding signal with SPI1 is 1.09 fold enrichment (6-mer frequency, TF over GST control); with SPIB, 1.11 fold enrichment (6-mer frequency, TF over GST control); with ELK3, 1.06 fold enrichment (6-mer frequency, TF over GST control); with FEV, 1.13 fold enrichment (6-mer frequency, TF over GST control); with ETV5 it was 1.13 fold enrichment (6-mer frequency, TF over GST control); in the assay with SPIC it was 1.16 fold enrichment (6-mer frequency, TF over GST control). The binding signal in the assay with ELF4 is 1.16 fold enrichment (6-mer frequency, TF over GST control); with ELK4, 1.17 fold enrichment (6-mer frequency, TF over GST control); with ETV2, 1.08 fold enrichment (6-mer frequency, TF over GST control); in the assay with ELF3, 1.13 fold enrichment (6-mer frequency, TF over GST control); in the assay with ETV1, 1.12 fold enrichment (6-mer frequency, TF over GST control).
